Reference: PubChem BioAssay (NCI)
Compounds without any hit were thinned out: in the full panel of roughly 83,000, 20% have a hit.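 How to read the values: 0–100, growth inhibition (40 = 60% inhibited); 0, no net growth; -100 to 0, cell death (-40 = 40% of starting cells died; -100 = all dead).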 Activity calls are given as the source filed them. Rule for the calls: active = growth percent below 10; inactive = the rest.

Columns and labels:
Experiment in all cases: NCI-60 one-dose screen, 48 h (100 = growth as untreated, 0 = no growth, -100 = all killed)
Details in all cases: 10 µM unless noted
[1] = system: NCI-H23 lung
[2] = system: NCI-H226 lung
[3] = system: NCI-H322M lung
[4] = system: HOP-62 NSCLC
[5] = system: NCI-H460 lung
[6] = system: HOP-92 NSCLC
[7] = system: NCI-H522 lung
[8] = system: A549/ATCC NSCLC
[9] = system: 786-0 renal
[10] = system: COLO 205 colon

Measured: growth

O=C1C(Cl)=C(Nc2ccc3c(c2NC2=C(Cl)C(=O)c4ccccc4C2=O)C(=O)c2ccccc2C3=O)C(=O)c2ccccc21
active: [1] -3.56% | [8] -31.8%
inactive: [2] 36.9% | [3] 46.9% | [4] 39.5% | [5] 10.4% | [6] 61.4% | [7] 12.4% | [9] 48.5% | [10] 21.1%

COc1cccc(NC(=O)Nc2ccc(Nc3ncnc4[nH]c(C)c(C)c34)cc2)c1
inactive: [1] 111% | [2] 101% | [3] 114% | [4] 103% | [5] 102% | [6] 104% | [7] 90.8% | [8] 92.7% | [9] 113% | [10] 112%

COc1cc(-c2csc(NC(=O)Nc3cc(Cl)cc(Cl)c3)n2)cc(OC)c1OC
inactive: [1] 23.7% | [2] 27.5% | [7] 37.5%
active: [3] -42.1% | [4] -64.8% | [5] -61.6% | [6] -14.3% | [8] -45.9% | [9] -29.2% | [10] 5.56%

O=C1CCC23OC(C(O)c4ccccc4N12)C1C(Br)=NOC13 (stereo not given)
inactive: [1] 99.1% | [2] 110% | [3] 107% | [4] 96.8% | [5] 110% | [6] 109% | [7] 99.9% | [8] 99.7% | [9] 94.6% | [10] 108%

COc1ccc(Cc2nc(C#N)c(N3CCN(c4ccc(F)cc4)CC3)o2)cc1
inactive: [1] 86.3% | [2] 74.1% | [3] 99.5% | [4] 95.8% | [5] 104% | [6] 88.2% | [7] 73.6% | [8] 92.1% | [9] 91.1% | [10] 103%

Nc1ccccc1NC(=O)c1ccc(CSc2nc(N3CCOCC3)c3cccn3n2)cc1
inactive: [1] 22.5% | [3] 22% | [4] 15.5% | [5] 15.3% | [8] 11.8% | [9] 17.3%
active: [2] 6.52% | [6] -6.72% | [7] -50.3% | [10] -29%

COc1ccc(-n2nc(C(=O)NCC(=O)O)nc2-c2ccccc2)cc1
inactive: [1] 107% | [2] 105% | [3] 98.1% | [4] 108% | [5] 116% | [6] 97.1% | [7] 82.5% | [8] 97.8% | [9] 102% | [10] 124%

C#CCN1C(=O)c2ccccc2N(CC#C)C12CCN(Cc1cn(CC(=O)Nc3ccccc3C(N)=O)nn1)CC2
inactive: [1] 78.4% | [2] 83.2% | [3] 85% | [4] 104% | [5] 89.7% | [6] 107% | [7] 67.7% | [8] 92.3% | [9] 81.1% | [10] 99.9%

COc1ccccc1N1CCN(CCCOc2ccc(C(=O)/C=C3/C(=O)Nc4ccccc43)cc2)CC1
inactive: [1] 45.3% | [2] 53% | [3] 88.7% | [4] 38.2% | [5] 66.4% | [6] 18.2% | [7] 65.9% | [8] 76% | [9] 45.7% | [10] 65.5%

COc1cc(C(=O)Nc2cc(O)c(C/C=C(\C)CCC=C(C)C)c(O)c2)cc2c1O[C@]1(C)CC[C@@H](O)C(C)(C)[C@H]1C2
inactive: [1] 27.8% | [2] 40.5% | [3] 48.2% | [5] 12.4% | [7] 18.8% | [8] 11.9%
active: [4] 8.47% | [6] -2.91% | [9] -6.12% | [10] -22.2%

COc1ccc2nc(-c3ccc(OC)c(OC)c3)cc(-c3nnc(SCC(=O)Nc4ccc(/C(C)=N\O)cc4)n3-c3ccccc3)c2c1
inactive: [1] 91.5% | [2] 74.6% | [3] 84.5% | [4] 87.9% | [5] 89.6% | [6] 61.6% | [7] 42% | [8] 70.7% | [9] 88.5% | [10] 112%

Cc1cccc2nc3c(n12)C(=O)C(=O)c1ccccc1-3
inactive: [1] 39.6% | [2] 80% | [3] 90% | [4] 26% | [5] 37.3% | [6] 92.6% | [7] 43.8% | [8] 61.2% | [9] 106% | [10] 98.3%

OCCNc1nc(NCCO)nc(Nc2ccc(C3=NN(c4cc(Cl)cc(Cl)c4)C(c4ccc(Cl)cc4)C3)cc2)n1 (stereo not given)
inactive: [1] 29.1% | [2] 109% | [3] 14.6% | [4] 15.9% | [6] 60.7% | [7] 58.9%
active: [5] -22.7% | [8] 2.31% | [9] -19.6% | [10] 7.12%

O=C(Nc1nc(-c2ccccc2)cs1)c1cc(-c2ccc(Br)cc2)nc2ccccc12
active: [6] 6.1%
inactive: [1] 51.6% | [2] 46.3% | [3] 81.5% | [4] 57.1% | [5] 31.3% | [7] 43.5% | [8] 36.5% | [9] 65.4% | [10] 56.2%

COc1ccccc1Nc1nnc(-c2ccc(Cl)cc2)o1
inactive: [1] 63.9% | [2] 73.6% | [3] 70.5% | [4] 47.4% | [5] 16.1% | [6] 91.1% | [7] 16.6% | [8] 34.4% | [9] 75.8% | [10] 35.3%

NS(=O)(=O)c1ccc(C2C3=C(CCCC3=O)OC3=C2C(=O)c2ccccc2C3=O)cc1 (stereo not given)
active: [1] -31.3% | [2] -56.7% | [3] 6.58% | [4] -89.8% | [5] -71.4% | [6] -31.7% | [7] -73.7% | [8] -34.9% | [9] -90.7% | [10] -80.3%

CCOC(=O)c1ccc(Nc2ncnc3ccc(NC(=O)c4ccccc4)cc23)cc1
inactive: [1] 83.7% | [2] 78.2% | [3] 95.6% | [4] 98.8% | [5] 95.5% | [6] 86.4% | [7] 73.3% | [8] 91.5% | [9] 86.8% | [10] 104%

Cc1cc(C)n(-c2nc(-c3cccs3)c(C#N)c(=O)[nH]2)n1
inactive: [1] 97.6% | [2] 105% | [3] 92.1% | [4] 81.2% | [5] 96.8% | [6] 102% | [7] 83.8% | [8] 99.9% | [9] 93.1% | [10] 111%

COc1ccc(-c2[nH]c3ccc(OC)cc3c2C=C(C#N)C#N)cc1
inactive: [1] 32.9% | [2] 59.7% | [3] 58.8% | [4] 32.5% | [5] 17.2% | [6] 20.3% | [8] 32.5% | [9] 28.9%
active: [7] -8.75% | [10] 5.59%

CCOC(=O)c1c(C)nc2c(c1N)/C(=C/c1ccc[nH]1)C(=O)N2Cc1ccc(C(F)(F)F)cc1
inactive: [1] 51.8% | [2] 38.1% | [3] 74.4% | [4] 23.6% | [5] 16.8% | [6] 41.1% | [7] 43.3% | [8] 48.9% | [9] 22.9% | [10] 75.6%

C/C(=N/Nc1nc2ccccc2n1C)c1ccccn1
active: [1] 6.57% | [2] -12.1% | [4] -7.45% | [5] -23.3% | [7] -4.8% | [8] 4.01% | [9] 9.02% | [10] -4.66%
inactive: [3] 14.7% | [6] 15.9%

O=c1[nH]c2ccccc2cc1-c1nc2ccc(Cl)cc2[nH]1
inactive: [1] 53.5% | [2] 55.2% | [3] 50.3% | [4] 67.2% | [5] 18% | [7] 38.2% | [8] 40.1% | [9] 52.8% | [10] 52.2%
active: [6] 7.43%

Cc1cccc(C)c1NCc1nnc(-c2ccco2)o1
inactive: [1] 89% | [2] 80.5% | [3] 91.1% | [4] 80.2% | [5] 97% | [6] 83.4% | [7] 72.8% | [8] 86.8% | [9] 105% | [10] 103%

COc1ccc(-c2nnc(N3CCN(C(=O)CN4CCN(c5ccccc5)CC4)CC3)nc2-c2ccc(OC)cc2)cc1
inactive: [1] 48.3% | [2] 46.7% | [3] 77.3% | [4] 58.9% | [5] 14% | [6] 23.2% | [7] 14.2% | [8] 28% | [9] 33.7% | [10] 17.5%

COc1cc(NC(=O)Nc2cnc(Nc3ccc(N4CCOCC4)cc3)nc2Oc2ccc(C(F)(F)F)cc2)cc(OC)c1
inactive: [1] 105% | [2] 97.7% | [3] 106% | [4] 95.5% | [5] 105% | [6] 99% | [7] 95.9% | [8] 103% | [9] 109% | [10] 127%

COc1ccc(C2N(c3cc(OC)c(OC)c(OC)c3)C(=O)C2(F)F)cc1F (stereo not given)
inactive: [1] 37.9% | [2] 75.5% | [3] 91.2% | [4] 38.4% | [5] 27.2% | [6] 60.8% | [7] 17.5% | [8] 48.6% | [9] 75.3% | [10] 16.3%

CCOC(=O)c1cnn(-c2nc(-c3ccc(F)cc3)c(C#N)c(N3CCOCC3)n2)c1N
inactive: [1] 103% | [2] 92.1% | [3] 105% | [4] 111% | [5] 100% | [6] 98.7% | [7] 90.6% | [8] 93.9% | [9] 82.5% | [10] 107%
